# DAX1 inh-1 – DAX1 (NR0B1) inhibitors on StAR promoter, primary screen, cell-based, luminescence, SF-1 (NR5A1), full-length DAX-1; AID 652010, 2013; inhibition, % at 6.8 µM; HEK293T StAR-luciferase reporter, SF-1/DAX-1 repression relief; 1.1% of 370,000 active;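 active = inhibition above the mean over all tested compounds plus 3 SD, cut at about 3.6% in these data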;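 note: higher inhibition means more luminescence from relief of DAX-1 repression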
# ssDAF12 agonist – S. stercoralis DAF-12 nuclear receptor activators, primary screen, cell-based, luminescence, HEK293, GRIP1 co-expression, lit1-tk-luc | Nuclear hormone receptor DAF-12 (Strongyloides stercoralis) | HEK293 ssDAF-12/GRIP1 lit1-tk-luc reporter; % of 3 µM dafachronic acid response | activation, % at 6.8 µM | 1% of 370,000 active | AID 652126, 2013;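 active = activation above the mean over all tested compounds plus 3 SD, cut at about 0.9% in these data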
# Rev-erbA mod – modulators of Rev-erb alpha DNA binding, primary screen, biochemical, FITC-DNA, fluorescence polarization, uHTS. Nuclear receptor subfamily 1 group D member 1 (Homo sapiens), P20393. Rev-erbα–FITC-DNA binding, 90 min. activity, % at 10 µM. 0.79% of 370,000 active. AID 1259318, 2017;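 active = activity above about 14%, limit read from the data; passing the limit was not always enough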
# Target sequence (P20393 whole entry, looked up): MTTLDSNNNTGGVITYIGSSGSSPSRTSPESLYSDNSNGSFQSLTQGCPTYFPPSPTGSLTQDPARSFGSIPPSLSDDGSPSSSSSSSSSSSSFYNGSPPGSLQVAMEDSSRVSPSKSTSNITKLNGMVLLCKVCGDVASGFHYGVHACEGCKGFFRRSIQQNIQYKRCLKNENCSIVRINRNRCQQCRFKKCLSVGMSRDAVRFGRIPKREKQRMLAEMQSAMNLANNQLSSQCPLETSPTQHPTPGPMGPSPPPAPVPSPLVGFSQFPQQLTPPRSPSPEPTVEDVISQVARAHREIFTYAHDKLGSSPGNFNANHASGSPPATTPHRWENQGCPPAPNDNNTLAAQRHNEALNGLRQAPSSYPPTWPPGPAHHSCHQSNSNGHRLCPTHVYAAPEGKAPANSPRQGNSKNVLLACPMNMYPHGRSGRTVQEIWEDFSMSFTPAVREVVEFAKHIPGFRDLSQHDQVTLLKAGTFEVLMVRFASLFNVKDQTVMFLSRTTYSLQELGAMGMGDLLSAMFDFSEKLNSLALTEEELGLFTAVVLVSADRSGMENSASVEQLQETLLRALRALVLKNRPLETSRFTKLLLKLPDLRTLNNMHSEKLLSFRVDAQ
# hcDAF-12 act – H. contortus DAF-12 nuclear receptor activators, primary screen, cell-based, luminescence, HEK293, lit1-tk-luc reporter; HEK293 hcDAF-12 lit1-tk-luc reporter; 0% DMSO, 100% Δ7-dafachronic acid; activation, % at 6.8 µM; 1.4% of 370,000 active;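 active = activation above the mean of all tested compounds plus 3 SD, cut at about 5.5% in these data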
# DAX1 inh-2 – DAX1 (NR0B1) inhibitors, primary screen, cell-based, HEK293, Gal4-DAX1, luciferase luminescence; AID 504766, 2011; Nuclear receptor subfamily 0 group B member 1 (Homo sapiens), P51843; 0.99% of 340,000 active; HEK293 Gal4-DAX1 luciferase reporter; inhibition, % at 6.75 µM;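 active = inhibition above the mean over all tested compounds plus 3 SD, cut at about 4.2% in these data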;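 note: inhibition shows as a rise in luminescence from relieved DAX1 repression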
# hgDAF12 agonist – H. glycines DAF-12 receptor agonists, primary screen, cell-based, luminescence, HEK293, GAL4 fusion, UAS-luciferase | Nuclear hormone receptor DAF-12 (Heterodera glycines), GAL4 fusion | HEK293 GAL4-hgDAF12 UAS-luciferase reporter, agonist luminescence; normalized to butyrate control | activation, % at 6.8 µM | 1.8% of 370,000 active | AID 687014, 2013;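 active = activation above a cutoff set at the mean of all screened compounds plus 3 SD, cut at about 10% in these data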
# NR1D1 mod conf – modulators of Rev-erb alpha DNA binding, confirmation, biochemical, FITC-DNA, fluorescence polarization, single point; shares compounds with Rev-erbA mod; 90 min; activation, % at 25 µM; 61% of 3,000 active; AID 1259319, 2017;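 active = activation at or above a set limit, or at least 3 SD above the negative control mean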
# RORg counter – modulation of RORgamma DNA binding, dose response, counter-screen for Rev-erb alpha modulator project, biochemical, fluorescence polarization, FITC-DNA. shares compounds with Rev-erbA mod. purified RORgamma protein-FITC-DNA binding. AID 1259320, 2017. IC50, µM. 8% of 910 active;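 active = Compounds whose fitted half-maximal concentration for disrupting protein-DNA binding is below 10 micromolar; the record names Rev-erb in its text, so the target is in doubt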
# Numbers stand for hits; 0 = inactive; - = no result given. A selection: hits, their analogues and other compounds. The true share with any hit is near 4.8%.
SMILES,DAX1 inh-1,ssDAF12 agonist,Rev-erbA mod,hcDAF-12 act,DAX1 inh-2,hgDAF12 agonist,NR1D1 mod conf,others
COc1cc(C(C)=O)ccc1Oc1ncnc2c1cnn2-c1ccc(F)cc1,0,0,25,0,0,0,0,
CCOc1ccccc1-c1nc(-c2ccc(NC(=O)Cc3ccc(OC)cc3)cc2)no1,0,0,43,0,0,0,70,RORg counter=0
C/C(=N\NC(=O)c1csc(C)c1C)c1ccco1,0,0,0,0,0,0,-,
O=C(N/N=C/c1ccc(F)cc1)c1ccc(Br)cc1,0,0,0,0,0,0,-,
COc1cc(CNn2cnnc2)ccc1OCC(=O)NC1CCCCC1,0,0,0,0,0,0,-,
COc1cccc(Nc2nc(-c3ccccc3O)nc3ccccc23)c1,0,0,155,0,0,0,96,RORg counter=0
COC(=O)C1=C(C)N(Cc2cccc(C(F)(F)F)c2)C(=NCC2CC2)NC1c1cccc(C(F)(F)F)c1 (stereo not drawn),0,0,0,0,-,0,-,
CCC(C(N)=NCCc1ccc(OC)c(OC)c1)c1ccccc1 (stereo not drawn),0,0,0,0,0,0,-,
Cc1ccccc1C(=O)N(C)[C@H]1C[C@H]2c3[nH]c4c(-c5ccccc5)cccc4c3CCN2C(=O)[C@H]1[C@H](C)O,0,0,13,0,-,0,0,
O=C(Cc1sc(-c2ccccc2)nc1-c1ccccc1)Nc1ccc(Cl)cc1,0,0,25,0,0,0,33,RORg counter=0
CC1CN(C(=O)/C=C/c2ccccc2[N+](=O)[O-])CC(C)O1 (stereo not drawn),0,0,18,0,0,0,0,
Clc1cccc2sc(N3CCOCC3)nc12,0,0,0,0,0,0,-,
COc1ccc(-n2nc3ccc(NS(C)(=O)=O)cc3n2)cc1Cl,0,0,23,0,0,0,18,
COc1ccc(OC)c(S(=O)(=O)N2CCCCC2C(=O)N2CCN(c3ccccc3F)CC2)c1 (stereo not drawn),0,0,0,0,-,0,-,
CCN(CC)c1ccc(/C=C(\C#N)C(=O)c2ccc(Br)cc2)cc1,0,0,59,0,0,0,70,RORg counter=0
CCOc1ccc(-c2cc(C(C)=O)c3n(c2=O)CCC3)cc1,0,0,0,0,-,0,-,
O=[N+]([O-])c1ccccc1S(=O)(=O)Nc1ccc(-c2ccc(N3CCOCC3)nn2)cc1,0,0,0,0,0,0,-,
O=c1ccc(-c2ccc(S(=O)(=O)N3CCN(c4ccccc4)CC3)o2)n[nH]1,0,0,120,0,0,0,62,RORg counter=0
COC(=O)[C@H](Cc1ccccc1)N1CC(N2CCCC2)CS1(=O)=O (stereo partly drawn),0,0,0,0,-,0,-,
COc1ccc2nc(SCC(=O)NC3CCCC3)c(C)cc2c1,0,0,29,0,0,0,32,RORg counter=0
COc1ccc(NC(=O)CSc2ccc(C)cc2)cc1,0,0,0,0,0,0,-,
COC[C@H]1CCCN1c1cccc2c1S(=O)(=O)N(C1CC1)CC[C@@H](C)O2,0,0,0,0,-,0,-,
Cc1n[nH]c(C)c1S(=O)(=O)NCCc1cccc(F)c1,0,0,0,0,-,0,-,
Cc1cc(C)c(NC(=O)CSc2nc3ncc(Br)cc3[nH]2)c(Cl)c1,0,0,47,0,0,0,64,RORg counter=0

# Bioassay records: PubChem, several laboratories
